Hits are enriched below; roughly 5.9% of the tested compounds scored in any of these assays.
Gal4-VP16 FLuc = VP16 counterscreen qHTS for inhibitors of ROR gamma transcriptional activity | Potency, µM (series often up to 53.6 µM), for the others: at the top dose activity, negative = inhibition, most hits filed as inhibitors | Drosophila S2 Gal4-VP16 UAS-luciferase, luminescence, 20 h | 310,000 compounds, 3.5% hits;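 further: Gal4-VP16 expression switched on by copper sulfate through the metallothionein promoter; potency means the concentration at half of the fitted maximal effect; nearly all actives have a fitted effect of over 50% in size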
RORgamma inh = qHTS for inhibitors of ROR gamma transcriptional activity; Drosophila S2 Gal4-RORgamma UAS-luciferase reporter, 20 h; Potency, µM (titrated, usually from 53.6 µM), for the others: top-dose activity change, negative = inhibition, usual class: inhibitors; 310,000 compounds, 5.4% hits; AID 2551, 2010; further: potency means the concentration at half of the fitted maximal effect; nearly all actives have a fitted effect of over 60% in size
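Drosophila S2 cells stably expressing Gal4-DBD/mouse RORγ fusion under metallothionein promoter plus UAS-luciferase; compound 1 h, then 700 uM CuSO4 induction for 20 h at ambient temperature; inhibition read as reduced luminescence.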
TrxR1 inh = qHTS Assay for Inhibitors of Mammalian Selenoprotein Thioredoxin Reductase 1 (TrxR1): qHTS | Thioredoxin reductase 1, cytoplasmic (Rattus norvegicus), O89049 | recombinant rTrxR1, NADPH fluorescence consumption, selenite substrate | Potency, µM (doses to about 114 µM), without a hit: at the top dose activity change, negative = inhibition, actives largely listed as inhibitors | 390,000 compounds, 1% hits | AID 588453, 2011; further: potency means the concentration at half of the fitted maximal effect; nearly all actives have a fitted effect of over 65% in size
Target sequence (O89049 whole entry, looked up): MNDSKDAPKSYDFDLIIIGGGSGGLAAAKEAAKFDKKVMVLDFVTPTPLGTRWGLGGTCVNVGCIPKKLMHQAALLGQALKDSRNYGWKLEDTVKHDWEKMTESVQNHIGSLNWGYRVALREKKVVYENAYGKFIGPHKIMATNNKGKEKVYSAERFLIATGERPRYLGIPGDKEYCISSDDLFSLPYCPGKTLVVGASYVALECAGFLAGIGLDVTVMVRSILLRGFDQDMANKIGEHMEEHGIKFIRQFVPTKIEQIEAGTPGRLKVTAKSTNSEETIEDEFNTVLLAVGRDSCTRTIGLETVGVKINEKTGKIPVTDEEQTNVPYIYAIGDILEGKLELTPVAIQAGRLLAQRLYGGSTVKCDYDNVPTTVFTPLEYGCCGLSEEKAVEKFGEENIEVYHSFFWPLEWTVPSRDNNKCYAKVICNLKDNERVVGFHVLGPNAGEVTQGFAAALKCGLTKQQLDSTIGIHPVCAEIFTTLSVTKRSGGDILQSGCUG
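Rat TrxR1 (90 nM in the dispensed reagent) was pre-reduced with 400 uM NADPH for 5 min at room temperature, then incubated with compound for 15 min. After 400 uM selenite was added, NADPH fluorescence (Ex 340/Em 450 nm) was followed for 8 min.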
FBPA coupling cs = qHTS Assay for Inhibitors of Fructose-1,6-bisphosphate Aldolase from Giardia Lamblia: Coupling assay counterscreen | coupling enzyme system counterscreen, AmpLite Red fluorescence | activity change, negative = inhibition, % at 58.2 µM, hits read low | 290,000 compounds, 0.67% hits | AID 2472, 2010; in the data active means activity change below about -30%
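First, compound is pin-transferred into glyceraldehyde-3-phosphate coupling-enzyme reagent at 57.5 uM final and held 10 min at RT. Next, substrate, coupling system and AmpLite Red are added. After 20 min RT, fluorescence (525/598 nm) is read.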
TrxR1 substrate = qHTS Assay for Substrates of Mammalian Selenoprotein Thioredoxin Reductase 1 (TrxR1): qHTS | 390,000 compounds, 0.01% hits | Thioredoxin reductase 1, cytoplasmic (Rattus norvegicus), O89049 | purified TrxR1 substrate turnover, NADPH consumption readout | AID 588456, 2011 | Potency, µM (titrated, usually from 114 µM), for inactives: top-dose activity change, negative = substrate turnover; further: potency means the concentration at half of the fitted maximal effect; nearly all actives have a fitted effect of over 50% in size
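Rat TrxR1, dispensed at 90 nM, was prereduced with 400 uM NADPH (final) for 5 min at ~22 deg C, then incubated with compound 15 min before 400 uM selenite. A first-read NADPH fluorescence drop versus no-compound background flagged substrates.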
GALK inhibitor = qHTS Assay for Inhibitors of Human Galactokinase (GALK); Purified GALK, Kinase-Glo residual ATP luminescence; AID 1868, 2009; P51570; Potency, µM (titrated, usually from 57.5 µM), without a hit: at the highest dose activity change, negative = inhibition, most hits filed as inhibitors; 270,000 compounds, 0.007% hits; further: potency means the concentration at half of the fitted maximal effect
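The enzyme phosphorylates galactose (100 uM) using ATP (35 uM); inhibition is detected as higher residual ATP, quantified by bioluminescence after 1 h reaction at room temperature, pH 8.0.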
An asterisk follows results filed as active; ? = inconclusive; / = no result shown; [ ] = another dose, or the depositor's remark. Unless noted, the call rests on the fitted dose curve; in most records, active means well fitted curve in the direction sought with a large enough effect; inconclusive means small, poorly fitted or top-dose-only effect, or another doubt; inactive means no such curve, though single readings can be large; an effect the other way counts as inactive or inconclusive. On the % scale 0 is the no-effect control and ±100 the full control effect.

SMILES	Gal4-VP16 FLuc	RORgamma inh	TrxR1 inh	FBPA coupling cs	TrxR1 substrate	GALK inhibitor
CCCCN(C(=O)CSc1c(C)c(C)cc(C)c1C)c1c(N)n(CCC)c(=O)[nH]c1=O	/	/	25.3%	/	7.4%	/
Cc1ccc(CCNC(=O)CS(=O)Cc2nc(-c3cccs3)oc2C)cc1 (stereo unspecified)	-16.5%	22.0%	14.1µM*	-0.7	-1.7%	-1.5%
CCCn1nnnc1NC(=O)COc1ccc(Cl)c(C)c1	4.47µM*	5.01µM*	13.7%	3.6	5.1%	0.9%
C=C(C)CNC(=S)Nc1nc2c(cc1C(=O)OCC)CCCC2	10µM*	5.01µM*	6.6%	-1.2	11.4%	1.2%
Cc1oc(C(C)(C)C)cc1C(=O)NCc1ccc2c(c1)OCO2	?	?	-12.2%	3.4	-7.3%	/
COC(=O)c1cccc(NC(=S)N2CCN(c3ccccc3F)CC2)c1	1.7%	14.1µM*	19.6%[57.1 µM]	1.4	7.6%[57.1 µM]	3.1%
S=c1nc(Cc2ccc(Cl)cc2)[nH]c2ccccc12	11.2µM*	1.78µM*	23.0%[57.1 µM]	-0.7	7.3%[57.1 µM]	-0.6%
Cc1ccccc1Oc1ncccc1C(=O)/C(C#N)=C/N(C)C	-8.2%	24.8%	-7.0%	9.8	-13.2%	0.2%
Cc1ccc(C(=O)CC(=O)c2ccccc2)cc1	?	11.2µM*	15.6%	-1.5	-4.2%	4.7%
CC1(C)C(=O)C(c2ccccc2)=C2CN3C(=O)N(CCc4ccccc4)C(=O)C3(Cc3ccc(F)cc3)C=C21 (stereo unspecified)	-5.0%	-2.8%	/	-0.3	/	/
CC(=O)Oc1ccc(C2(C)CC(C)(C)NC(=S)N2C)c(OC(C)=O)c1 (stereo unspecified)	?	12.6µM*	6.3%	1.2	6.3%	-1.7%
CCn1cc(C2=NC(CCSC)CO2)c2ccccc21 (stereo unspecified)	?	7.94µM*	18.3%[57.1 µM]	2.6	8.2%[57.1 µM]	3.8%
CCC(=O)N1CCc2cc(S(=O)(=O)NCCC(=O)Nc3ccc(OC)cc3)ccc21	-2.4%	17.9%	18.3%	2.3	5.3%	-3.8%
CC(=O)OCC1=C(C(=O)OC(C)(C)C)N2C(=O)[C@@H](NC(=O)Cc3ccccc3)[C@H]2SC1	/	/	6.31µM*	/	2.9%	/
CC(C)S(=O)(=O)c1cnc(N2CCOCC2)nc1N	7.4%	5.6%	14.3%	0.4	1.1%	-2.9%
C(=N\NC1=Nc2cccc3cccc1c23)/c1ccccn1	/	0.0398µM*	-0.8%[57.1 µM]	-14.7	-6.0%[57.1 µM]	1.0%
O=C(CCN1CCN(CCO)CC1)Nc1ccc(Br)cc1	-8.8%	-10.1%	22.9%	-0.3	5.4%	0.6%
COc1cccc(NC(=S)N2CCCN(Cc3ccc(F)cc3)C2)c1	?	3.55µM*	14.2%	-4.3	4.4%	-1.9%
CCCCCCCCCCn1ccc(=N)cc1	?	7.94µM*	-2.8%[57.1 µM]	4.6	-4.5%[57.1 µM]	-0.2%
CCOC(=O)Nc1ccc(C(=O)Oc2ccccc2)c(O)c1	-28.0%	16.4%	27.8%	-4.9	-1.3%[57.1 µM]	-1.2%
O=C(O)CCc1ccc(-c2ccc(Cl)cc2)o1	?	?	17.8µM*	10.8	7.0%	-1.4%
Cc1cc(C)n(CCNC(=O)CC2C(=O)NCCN2Cc2ccccc2C(F)(F)F)n1 (stereo unspecified)	3.9%	-18.3%	17.6%[11.4 µM]	-6.2	13.0%[11.4 µM]	-3.1%
Cc1cc(C)nc(Nc2n[nH]c(-c3ccc(C(C)(C)C)cc3)n2)n1	4.6%	10µM*	-14.4%[57.1 µM]	3.1	-10.8%[57.1 µM]	6.3%
O=C(c1ccc2c(=O)n(Cc3ccc(Cl)cc3)c(=S)[nH]c2c1)N1CCOCC1	7.08µM*	3.98µM*	0.8%	0.0	-7.9%	-4.7%
O=C(CN1C(=O)C2C3C=CC(C3)C2C1=O)Nc1ccc(S(=O)(=O)Nc2nccs2)cc1 (stereo unspecified)	-4.3%	-22.1%	23.6%	4.5	4.0%	-0.3%
SMILES	Gal4-VP16 FLuc	RORgamma inh	TrxR1 inh	FBPA coupling cs	TrxR1 substrate	GALK inhibitor
O=C(Nc1ccncc1)c1cc([N+](=O)[O-])ccc1Cl	?	8.91µM*	/	1.4	/	/
CCN(CC)c1ccc(N=Cc2cc(Br)ccc2O)cc1	?	17.8µM*	-9.8%	-22.2	-3.7%	-3.4%
O=C(Nc1cccc(C(=O)N2CCN(c3ccc(Cl)cc3)CC2)c1)c1nsc2ccccc12	/	/	8.5%[57.1 µM]	/	-8.3%[57.1 µM]	/
O=C(Nc1nc(-c2cccc3ccccc23)cs1)c1cnccn1	?	14.1µM*	-3.8%	-0.6	-0.1%	2.2%
CCOc1ccc(NS(=O)(=O)c2ccc(C(=O)N3CCCC(C)C3)cc2)cc1 (stereo unspecified)	/	/	5.4%[57.1 µM]	/	0.8%[57.1 µM]	/
O=c1c2c(-c3ccccc3)csc2ncn1/N=C/c1cccc([N+](=O)[O-])c1O	-2.1%	20µM*	-9.5%	2.3	-18.1%	-1.0%
Cc1cc(=O)c(C(=O)Nc2cccc(N3CCCC3=O)c2)nn1-c1ccccc1Cl	/	/	-11.9%	/	-21.1%	/
Cc1nn(-c2ccc(F)cc2)c(Cl)c1/C=N/NC(=O)c1cccs1	-17.9%	?	-11.6%	3.5	-8.0%	-0.5%
O=C(N/N=C/c1ccncc1)c1ccc(OCc2ccccc2)cc1	7.4%	-0.4%	4.9%	0.7	0.0%	-0.3%
Cc1cc(C)c(C#N)c(N2CCN(Cc3ccccc3)CC2)n1	7.8%	11.0%	15.8%	0.4	0.0%	-3.5%
Cc1ccc2c(c1)N(CC(=O)N1CCCCCC1)C(=O)CO2	-6.0%	-14.5%	3.6%	1.6	-7.6%	3.1%
O=C(NCCCl)NNc1c(Cl)cc(Cl)cc1Cl	3.2%	-28.7%	36.7%[57.1 µM]	0.3	-13.6%[57.1 µM]	0.4%
Cc1ccc(C2=C/C(=C/c3cccnc3)C(=O)O2)c(C)c1	14.4%	26.4%	-19.0%	-35.0*	0.9%	-2.1%
NNc1nc(-c2ccccc2)cc(-c2ccc(Br)cc2)n1	?	17.8µM*	-5.6%	-0.1	1.3%	-1.1%
COc1ccc(/C=C/C(=O)O/N=C(\N)c2ccccc2)cc1OC	-4.1%	18.0%	-2.1%	-1.5	-3.2%	3.4%
O=c1oc2ccccc2c(O)c1Sc1c(O)c2ccccc2oc1=O	/	/	8.2%[2.29 µM]	/	-8.0%[57.1 µM]	/
CC1CCN(c2nc3ccccc3nc2C(F)(F)F)CC1	/	/	6.2%[57.1 µM]	/	1.5%[57.1 µM]	/
COc1ccc(N2C(=O)CC(N(CCc3ccc(S(N)(=O)=O)cc3)C(=S)Nc3ccccc3)C2=O)cc1 (stereo unspecified)	3.2%	21.9%	12.3%	0.9	-8.9%	1.1%
O=C(N/N=C/c1cc([N+](=O)[O-])ccc1O)c1cc(-c2ccccc2)nc2ccccc12	3.98µM*	3.16µM*	?	12.2	-14.6%	0.7%
CCOC(=O)C(=Cc1ccccc1)C(=O)OCC	12.6µM*	12.6µM*	/	4.0	/	/
CCOC(=O)C1=C(c2cccc(F)c2)NC(=S)NC1C (stereo unspecified)	?	14.1µM*	8.2%	1.3	-0.4%	-1.0%

Compound activity: PubChem BioAssay, National Center for Advancing Translational Sciences (NCATS)
